# Test results from PubChem BioAssay (NCATS).
# Results filed as inconclusive are left out. Entries that show only a call come without a potency. Activity calls are given as the source filed them. The call rests on the fitted dose curve; in most records, active means well fitted inhibition curve with a large enough effect; inconclusive means small, poorly fitted or top-dose-only effect; inactive means flat fitted curve, though single readings scatter.
# Tested on: P93_24
# Assay: qHTS profiling for inhibitors of Plasmodium falciparum proliferation (AID 504749); further: nearly all actives have a fitted effect of over 60% in size
# Details: P. falciparum in erythrocytes, SYBR Green DNA, 72 h; series mostly up to 28.7 µM
# In short: (§1)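 Fluorescence of SYBR Green-bound parasite DNA, read at 485/535 nm, served as the growth measure. Infected erythrocytes were cultured with compound 72 h; artemisinin (0.29 uM) and DMSO wells defined the normalization range.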
# Potency means the concentration at half of the fitted maximal effect.
row,SMILES,Potency
1,NCCS(=O)(=O)O,inactive
2,CC(C)Cc1ccc(C(C)C(=O)O)cc1 (stereo unspecified),inactive
3,CC(C)NCC(O)c1ccc(O)c(O)c1 (stereo unspecified),inactive
4,NC(=O)OCC(COC(N)=O)c1ccccc1,inactive
5,N[C@@H](Cc1c[nH]c2ccc(O)cc12)C(=O)O,inactive
6,Cc1cnc(C(=O)NCCc2ccc(S(=O)(=O)NC(=O)NC3CCCCC3)cc2)cn1,inactive
7,CCOC(=O)C(C)(C)Oc1ccc(Cl)cc1,inactive
8,CS(=O)(=O)Nc1ccc([N+](=O)[O-])cc1Oc1ccccc1,inactive
9,CC(C)(C)C(=O)Oc1ccc(S(=O)(=O)Nc2ccccc2C(=O)NCC(=O)O)cc1,inactive
10,C[C@](N)(Cc1ccc(O)c(O)c1)C(=O)O,inactive
11,Clc1ccc2nsnc2c1NC1=NCCN1,inactive
12,Cn1cnc2c1c(=O)[nH]c(=O)n2C,inactive
13,CC(C)C(=O)Nc1ccc([N+](=O)[O-])c(C(F)(F)F)c1,inactive
14,COc1ccccc1OCC(O)CN1CCN(CC(=O)Nc2c(C)cccc2C)CC1 (stereo unspecified),inactive
15,COc1ccc2[nH]cc(CCNC(C)=O)c2c1,inactive
16,Cn1c(=O)c2c(ncn2C)n(C)c1=O,inactive
17,COC(=O)Nc1nc2ccc(C(=O)c3cccs3)cc2[nH]1,inactive
18,Clc1ccccc1C(c1ccccc1)(c1ccccc1)n1ccnc1,126 nM (active)
19,Nc1nc2c(ncn2COC(CO)CO)c(=O)[nH]1,inactive

row,SMILES,Potency
1,NCCCCCC(=O)O,inactive
2,CC12CC3CC(C)(C1)CC(N)(C3)C2,10000 nM (active)
3,Cc1cc(C(C)(C)C)c(O)c(C)c1CC1=NCCN1,inactive
4,Nc1nnc(-c2cccc(Cl)c2Cl)c(N)n1,inactive
5,CCOC(=O)c1ncn2c1CN(C)C(=O)c1cc(F)ccc1-2,inactive
6,CN(C)c1nc(N(C)C)nc(N(C)C)n1,inactive
7,NS(=O)(=O)c1cc2c(cc1Cl)NCNS2(=O)=O,inactive
8,CN1CCN2c3ccccc3Cc3ccccc3C2C1 (stereo unspecified),inactive
9,Cc1cn([C@H]2C[C@H](N=[N+]=[N-])[C@@H](CO)O2)c(=O)[nH]c1=O,inactive
10,CN(C)C(=N)N=C(N)N,inactive
11,CC[N+](CC)(CC)CCOc1cccc(OCC[N+](CC)(CC)CC)c1OCC[N+](CC)(CC)CC,inactive
12,Cc1ccc(C(=O)Nc2ccc(S(=O)(=O)O)c3cc(S(=O)(=O)O)cc(S(=O)(=O)O)c23)cc1NC(=O)c1cccc(NC(=O)Nc2cccc(C(=O)Nc3cc(C(=O)Nc4ccc(S(=O)(=O)O)c5cc(S(=O)(=O)O)cc(S(=O)(=O)O)c45)ccc3C)c2)c1,inactive
13,NC(=O)NO,inactive
14,CN1C(C(=O)Nc2ccccn2)=C(O)c2ccccc2S1(=O)=O,inactive
15,COc1cc2c(c(OC)c1OC)-c1ccc(OC)c(=O)cc1[C@@H](NC(C)=O)CC2,inactive
16,Cc1cn([C@H]2C=C[C@@H](CO)O2)c(=O)[nH]c1=O,inactive
17,CS(=O)(=O)CCNCc1ccc(-c2ccc3ncnc(Nc4ccc(OCc5cccc(F)c5)c(Cl)c4)c3c2)o1,inactive
18,CCCNCC(O)COc1ccccc1C(=O)CCc1ccccc1 (stereo unspecified),501 nM (active)
19,CC(=O)OCC(CCn1cnc2cnc(N)nc21)COC(C)=O,inactive

# Tested on: P94_40
# Assay: as above
# Details: P. falciparum in erythrocytes, SYBR Green DNA, 72 h; series mostly up to 28.7 µM
# In short: as §1
row,SMILES,Potency
1,NCCS(=O)(=O)O,inactive
2,CC(C)Cc1ccc(C(C)C(=O)O)cc1 (stereo unspecified),inactive
3,CC(C)NCC(O)c1ccc(O)c(O)c1 (stereo unspecified),inactive
4,NC(=O)OCC(COC(N)=O)c1ccccc1,inactive
5,N[C@@H](Cc1c[nH]c2ccc(O)cc12)C(=O)O,inactive
6,Cc1cnc(C(=O)NCCc2ccc(S(=O)(=O)NC(=O)NC3CCCCC3)cc2)cn1,inactive
7,CCOC(=O)C(C)(C)Oc1ccc(Cl)cc1,inactive
8,CS(=O)(=O)Nc1ccc([N+](=O)[O-])cc1Oc1ccccc1,inactive
9,CC(C)(C)C(=O)Oc1ccc(S(=O)(=O)Nc2ccccc2C(=O)NCC(=O)O)cc1,inactive
10,C[C@](N)(Cc1ccc(O)c(O)c1)C(=O)O,inactive
11,Clc1ccc2nsnc2c1NC1=NCCN1,inactive
12,Cn1cnc2c1c(=O)[nH]c(=O)n2C,inactive
13,CC(C)C(=O)Nc1ccc([N+](=O)[O-])c(C(F)(F)F)c1,inactive
14,COc1ccccc1OCC(O)CN1CCN(CC(=O)Nc2c(C)cccc2C)CC1 (stereo unspecified),inactive
15,COc1ccc2[nH]cc(CCNC(C)=O)c2c1,inactive
16,Cn1c(=O)c2c(ncn2C)n(C)c1=O,inactive
17,COC(=O)Nc1nc2ccc(C(=O)c3cccs3)cc2[nH]1,inactive
18,Clc1ccccc1C(c1ccccc1)(c1ccccc1)n1ccnc1,631 nM (active)
19,Nc1nc2c(ncn2COC(CO)CO)c(=O)[nH]1,inactive

row,SMILES,Potency
1,NCCCCCC(=O)O,inactive
2,CC12CC3CC(C)(C1)CC(N)(C3)C2,inactive
3,Cc1cc(C(C)(C)C)c(O)c(C)c1CC1=NCCN1,inactive
4,Nc1nnc(-c2cccc(Cl)c2Cl)c(N)n1,inactive
5,CCOC(=O)c1ncn2c1CN(C)C(=O)c1cc(F)ccc1-2,inactive
6,CN(C)c1nc(N(C)C)nc(N(C)C)n1,inactive
7,NS(=O)(=O)c1cc2c(cc1Cl)NCNS2(=O)=O,inactive
8,CN1CCN2c3ccccc3Cc3ccccc3C2C1 (stereo unspecified),inactive
9,Cc1cn([C@H]2C[C@H](N=[N+]=[N-])[C@@H](CO)O2)c(=O)[nH]c1=O,inactive
10,CN(C)C(=N)N=C(N)N,inactive
11,CC[N+](CC)(CC)CCOc1cccc(OCC[N+](CC)(CC)CC)c1OCC[N+](CC)(CC)CC,inactive
12,Cc1ccc(C(=O)Nc2ccc(S(=O)(=O)O)c3cc(S(=O)(=O)O)cc(S(=O)(=O)O)c23)cc1NC(=O)c1cccc(NC(=O)Nc2cccc(C(=O)Nc3cc(C(=O)Nc4ccc(S(=O)(=O)O)c5cc(S(=O)(=O)O)cc(S(=O)(=O)O)c45)ccc3C)c2)c1,inactive
13,NC(=O)NO,inactive
14,CN1C(C(=O)Nc2ccccn2)=C(O)c2ccccc2S1(=O)=O,inactive
15,COc1cc2c(c(OC)c1OC)-c1ccc(OC)c(=O)cc1[C@@H](NC(C)=O)CC2,inactive
16,Cc1cn([C@H]2C=C[C@@H](CO)O2)c(=O)[nH]c1=O,inactive
17,CS(=O)(=O)CCNCc1ccc(-c2ccc3ncnc(Nc4ccc(OCc5cccc(F)c5)c(Cl)c4)c3c2)o1,inactive
18,CCCNCC(O)COc1ccccc1C(=O)CCc1ccccc1 (stereo unspecified),316 nM (active)
19,CC(=O)OCC(CCn1cnc2cnc(N)nc21)COC(C)=O,inactive
